Measured values from PubChem BioAssay (NCI).
About 79,000 compounds went through this panel and 15% of them were active in at least one assay; those are over-represented in the sample as a whole. No stated cut-off is given here; in the data, active means growth inhibition above about 70%; inactive means the rest.

Key:
[1] = NCI Yeast Anticancer Drug Screen. Data for the rad50 strain (AID 155);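 further: 0% = growth of vehicle-only cultures of the same strain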; settings: S. cerevisiae rad50 strain growth inhibition; at 50.0 µM; hits give high values
Outline: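 Readout: growth inhibition relative to vehicle-treated cultures. Compound exposure was carried out in a genetically defined yeast strain deficient in DNA damage repair.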

[2] = NCI Yeast Anticancer Drug Screen. Data for the mec2-1 strain (AID 157); settings: S. cerevisiae mec2-1 strain, at 50.0 µM, hits give high values
Outline: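 Vehicle-treated cultures served as reference for growth inhibition of compound-exposed mec2-1 yeast.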

[3] = NCI Yeast Anticancer Drug Screen. Data for the sgs1 mgt1 strain (AID 161);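 further: 0% = growth of cultures given vehicle only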; settings: S. cerevisiae sgs1 mgt1 strain, at 50.0 µM, hits give high values
Outline: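 Test agents were incubated with a DNA-repair-mutant yeast strain. Growth was then read and compared against vehicle-treated controls.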

[4] = NCI Yeast Anticancer Drug Screen. Data for the cln2 rad14 strain (AID 165);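 further: 0% = growth equal to vehicle treated cultures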; settings: S. cerevisiae cln2 rad14 strain, at 50.0 µM, hits give high values
Outline: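 Each compound was tested on cln2 rad14 yeast. Inhibition of growth was calculated against vehicle-exposed controls.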

[5] = NCI Yeast Anticancer Drug Screen. Data for the bub3 strain (AID 167); settings: S. cerevisiae bub3 mutant strain, at 50.0 µM, hits give high values
Outline: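 Readout: yeast growth inhibition, expressed relative to vehicle-only wells. The test organism is a mutant strain from a panel with lesions in DNA repair or checkpoint genes.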

[6] = NCI Yeast Anticancer Drug Screen. Data for the mlh1 rad18 strain (AID 175); settings: S. cerevisiae mlh1 rad18 strain growth inhibition; at 50.0 µM; hits give high values
Outline: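 Vehicle-treated cultures served as the reference for growth inhibition in a yeast strain carrying DNA damage repair alterations exposed to each compound.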

Measured: growth inhibition

COc1cccc(C2=NC(C(C)C)CO2)c1OC (stereo not given)
inactive: [1] -11.3% | [2] -16.4% | [3] -15.8% | [4] 19.9% | [5] -8.35% | [6] -4.35%

Cc1ccc(N=c2cc(-c3ccccc3)oc3ccccc23)cc1
inactive: [1] 11.9% | [2] -1.25% | [3] 11.7% | [4] 3.7% | [5] 12.7% | [6] 20.4%

C=CCOC(=O)c1ccco1
inactive: [1] 5.6% | [2] -6.3% | [3] 2.35% | [4] -1.4% | [5] 0.45% | [6] 2.05%

CN1CC=C(C#CC(C)(C)O)CC1
inactive: [1] -13% | [2] -17.4% | [3] -0.65% | [4] 4.7% | [5] -5.9% | [6] -25.3%

CC1(C)OCC(C(OC(=O)c2ccc([N+](=O)[O-])cc2)C(OC(=O)c2ccc([N+](=O)[O-])cc2)C2COC(C)(C)O2)O1 (stereo not given)
inactive: [1] 24.6% | [2] 4.25% | [3] -5.3% | [4] 41.2% | [5] 2.9% | [6] 20.4%

CCO/C(Cc1ccc(Cl)cc1)=N/NC(N)=S
inactive: [1] 39.6% | [2] 2% | [3] 24.9% | [4] 24.1% | [5] 21.2% | [6] -15.5%

N#CC1(C#N)C2(c3ccccc3)OC(c3ccccc3)(c3cc4ccccc4cc32)C1(C#N)C#N
inactive: [1] 1.75% | [2] 20.1% | [3] -4.1% | [4] 14.1% | [5] 8% | [6] 29.1%

Cc1ccc(CCCC(=O)O)c2ccc3ccccc3c12
inactive: [1] 4.15% | [2] 2.4% | [3] 8.6% | [4] -9.4% | [5] 4.3% | [6] 3.55%

COc1cc2ccc3c4cc(OC)c(OC(C)C)cc4cnc3c2cc1OC
inactive: [1] -48.9% | [2] -15.3% | [3] -0.9% | [4] 29.6% | [5] -10.5% | [6] -4.45%

CN(C)C(=O)c1ccc(-c2ccccc2)cc1O
inactive: [1] -10.3% | [2] 20.2% | [3] 0.05% | [4] -18.1% | [5] -10.1% | [6] -4.65%

CC(O)CN1c2ccccc2Sc2ccc(Cl)cc21 (stereo not given)
inactive: [1] 19.2% | [2] 10.9% | [3] 3.35% | [4] 17.1% | [5] -4.9% | [6] 12.8%

c1ccc(SSc2ccc3ccccc3c2)cc1
inactive: [1] 22.4% | [2] 39.1% | [3] 32.6% | [4] 24.6% | [5] 31.4% | [6] 28.3%

N#CC(F)(F)C(F)(F)C(F)(F)C(F)(F)C(F)(F)C(F)(F)C(F)(F)F
inactive: [1] 33.5% | [2] -18.8% | [3] -11.2% | [4] -21.8% | [5] -15.3% | [6] -4.6%

CC(=O)C1(C(C)=O)OC2c3ccccc3C=CN2C=C1C=O (stereo not given)
inactive: [1] 6.6% | [2] 1.35% | [3] 14.6% | [4] 4.45% | [5] 6.05% | [6] 11.1%

O=[N+]([O-])/C=C/c1cn(CCCCCn2cc(/C=C/[N+](=O)[O-])c3ccccc32)c2ccccc12
inactive: [1] -5.65% | [2] -8.65% | [3] -2.45% | [4] -7.65% | [5] 8.35% | [6] -9.8%

CC1OCOC(CO)C(O)C1O (stereo not given)
inactive: [1] -18.5% | [2] 1.55% | [3] 17.5% | [4] -32% | [5] -3% | [6] -5.8%

COc1ccc(C(C)=O)cc1CCCOC(C)=O
inactive: [1] -0.7% | [2] -1.35% | [3] -7.5% | [4] 10.7% | [5] 9% | [6] -2.6%

CC(=O)NC1=C(C)C(=O)c2c(nc3n2CCC3OC(=O)c2ccccc2)C1=N (stereo not given)
inactive: [1] 15% | [2] -8.3% | [3] 22% | [4] 6% | [5] 26.9% | [6] -34%

CC(=O)OC(C(=O)Nc1ncccn1)c1ccccc1 (stereo not given)
inactive: [1] -4.7% | [2] -2.8% | [3] -5.65% | [4] 11.4% | [5] 4.5% | [6] -10.9%

CCN(CC)S(=O)(=O)c1ccc(N)cc1
inactive: [1] 26.1% | [2] 2.15% | [3] 25.4% | [4] -13.9% | [5] -2.2% | [6] 8.4%
